Most compounds without a hit are left out; they make up all but 10% or so of the library.
JMJD2A Tudor inh – blocks the human JMJD2A Tudor domain; O75164; AlphaScreen JMJD2A-Tudor / H3K4me3 peptide binding; Potency, µM (titrated, usually from 114 µM), for the others: at the highest dose activity change, negative = inhibition, actives largely listed as inhibitors; actives 4.4% (n = 390,000); further: potency means the concentration at half of the fitted maximal effect; on the % scale 0 is the no-effect control and ±100 the full control effect; nearly all actives have a fitted effect of over 50% in size
HP1b chromo inh – blocks HP1-beta chromodomain binding to methylated histone tails. P83916. AlphaScreen HP1-beta / biotin-H3K9me3 peptide binding. Potency, µM (series often up to 114 µM), inactives show at the highest dose activity change, negative = inhibition, hits mostly inhibitors. actives 0.56% (n = 390,000). AID 540317; further: potency means the concentration at half of the fitted maximal effect; nearly all actives have a fitted effect of over 70% in size
Target sequence (P83916 whole entry, looked up): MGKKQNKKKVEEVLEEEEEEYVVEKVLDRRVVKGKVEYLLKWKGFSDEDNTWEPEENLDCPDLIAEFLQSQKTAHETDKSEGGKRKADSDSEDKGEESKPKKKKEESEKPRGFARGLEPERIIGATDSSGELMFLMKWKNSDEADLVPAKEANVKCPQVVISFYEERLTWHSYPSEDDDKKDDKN
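Compound inhibition of the preformed complex between 50 nM HP1-beta and 50 nM biotinylated H3K9me3 peptide was read by AlphaScreen. Buffer was PBS pH 7.4 with 0.01% Tween-20. Incubations ran 30 min at room temperature, with 10 ug/mL donor/acceptor beads.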
BAZ2B block – inhibitors of human BAZ2B bromodomain. Potency, µM (titrated, usually from 114 µM), for inactives: at the highest dose activity change, negative = inhibition, actives largely listed as inhibitors. AID 504333. Q9UIF8. actives 4.4% (n = 360,000). AlphaScreen BAZ2B-H3K14Ac peptide displacement; further: potency means the concentration at half of the fitted maximal effect; on the % scale 0 is the no-effect control and ±100 the full control effect; nearly all actives have a fitted effect of over 60% in size
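In this displacement format the biotinylated H3(5-23) peptide acetylated at Lys14 serves as ligand at 50 nM, with BAZ2B at 50 nM in PBS pH 7.4 containing 0.01% Tween-20. Donor and acceptor beads are 10 ug/mL final.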
Six1-Eya2 blk – inhibitors of human Six1/Eya2 interaction; activity change, % (concentration not given with the values); Q15475+O00167; AlphaScreen GST-Six1/His-Eya2 binding, biochemical; hits give low values; actives 0.56% (n = 360,000); in the data active means activity change below about -65%; inconclusive means mostly about -30% to -63%; further: on the % scale 0 is the no-effect control and ±100 the full control effect
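Compounds are tested against tagged Six1 and Eya2 proteins bridged by glutathione donor and nickel acceptor beads; after a one-hour incubation at 37 °C without light, AlphaScreen emission is recorded.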
G9a inh – blocks human histone lysine methyltransferase G9a | Potency, µM (top dose mostly 102 µM), without a hit: at the top dose activity, negative = inhibition, most hits filed as inhibitors | actives 8.8% (n = 350,000) | AID 504332 | G9a H3K9 monomethylation, AlphaScreen, 2 h; further: potency means the concentration at half of the fitted maximal effect; on the % scale 0 is the no-effect control and ±100 the full control effect; nearly all actives have a fitted effect of over 75% in size
Target sequence (Q96KQ7 913-1193 limits assumed): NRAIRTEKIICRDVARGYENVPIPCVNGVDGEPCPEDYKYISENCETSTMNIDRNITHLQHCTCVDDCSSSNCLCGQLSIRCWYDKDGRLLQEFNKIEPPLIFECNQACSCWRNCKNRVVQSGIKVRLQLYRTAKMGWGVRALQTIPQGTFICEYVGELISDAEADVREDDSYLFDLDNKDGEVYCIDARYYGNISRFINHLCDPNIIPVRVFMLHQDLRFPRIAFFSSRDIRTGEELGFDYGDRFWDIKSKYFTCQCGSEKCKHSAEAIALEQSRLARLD
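Step 1: enzyme (final 20 nM) with compound, 15 min RT. Step 2: substrate peptide 500 nM and SAM 20 uM, 2 h RT. Step 3: anti-H3K9me1 antibody and AlphaScreen beads, 10 min, then plate read.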
CtBP-E1A blk – CtBP/E1A binding inhibition | AlphaScreen GST-E1A/His-CtBP binding, 1536-well; hits give low values | activity change, % (no concentration beside the values) | actives 0.49% (n = 340,000) | AID 651724; in the data active means activity change below about -65%; inconclusive means mostly about -30% to -63%; further: on the % scale 0 is the no-effect control and ±100 the full control effect
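Homogeneous bead-based format: GST-tagged E1A captured on glutathione donor beads, His-tagged CtBP on nickel acceptor beads; compounds precede bead addition by 2 h at 37 °C.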
Active calls of the source: *; ? = inconclusive; / = no result shown; [ ] = remark or other dose. Unless noted, the call rests on the fitted dose curve; in most records, active means well fitted inhibition curve with a large enough effect; inconclusive means small, poorly fitted or top-dose-only effect; inactive means no such curve, though single readings can be large or run the other way.

SMILES	JMJD2A Tudor inh	HP1b chromo inh	BAZ2B block	Six1-Eya2 blk	G9a inh	CtBP-E1A blk
Cc1ccc(N(CC(=O)NCCc2ccccc2)S(=O)(=O)N(C)C)cc1	-17%	20%	-1%	/	-27%[59 µM]	/
CCOC(=O)Nc1ccc2c(c1)Nc1ccccc1S2	40µM*	-42%	28µM*	?	8.9µM*	?
CC(=O)c1cccc(NC(=S)NC(=O)Cc2ccccc2)c1	-3%	54%	?	-10	22µM*	5
CC(C)CNC(=O)C1Nc2ccc(OC(F)(F)F)cc2C2C=CCC12 (stereo not drawn)	?	2%	/	-3	/	1
COc1cc(NC(=O)CSc2nccc(C)n2)c(C(=O)O)cc1OC	-31%	23%	?	3	?	7
Cc1cc(C(=O)CSCCCn2c(=O)[nH]c3ccccc32)c(C)n1C	50µM*	-15%	?	-2	10%[12.7 µM]	-11
CCOC(=O)c1c(NC(=O)CSc2ncn[nH]2)sc(C)c1C	-24%	-17%	-12%	-19	45µM*	?
CCOC(=O)c1cc(S(=O)(=O)Nc2ccc(OC)c(Cl)c2)[nH]n1	-34%	12%[57 µM]	56µM*	/	8.9µM*	/
Nc1nc(N)nc(-c2ccc(Cl)cc2)n1	-12%	7%	79µM*	3	-2%	8
COc1ccc(NC(=O)NCCn2nnc3cc(S(=O)(=O)N(C)C)ccc32)cc1	-16%	2%	-3%	/	11%[59 µM]	/
CCOc1ccccc1C(=O)N(C)CC(=O)Nc1ccc(OC)cc1	-11%	14%	-15%	5	15%	1
Cn1c(N/N=C/c2c[nH]c3ccccc23)nc2ccccc21	50µM*	-37%	32µM*	-29	?	-16
Cc1ccc(-c2nc3sc(CCNC(=O)c4ccc(C)c(C)c4)c(C)n3n2)cc1	?	25%	2%	/	?	/
Cc1[nH]c2ccc(-c3n[nH]c(=S)n3-c3ccc(Br)cc3)cc2c1C	-17%	30%	?	-5	-1%	-5
COc1ccccc1NC(=O)N(Cc1ccco1)Cc1cc2ccc(C)c(C)c2[nH]c1=O	?	-10%	/	-20	?	-4
CCN(C(=O)COC(=O)c1cc(-c2ccc(C)o2)nc2ccccc12)C1CCS(=O)(=O)C1 (stereo not drawn)	89µM*	5%	-2%	0	2µM*	9
CCOCC(=O)Nc1nnc(C)s1	-2%	18%	11%	18	45µM*	14
COc1ccc(CC(=O)N2CCc3cc(OC)c(OC)cc3C2COc2ccc(OC)cc2)cc1 (stereo not drawn)	?	13%	-39%	/	?	/
COC(=O)C1=C(c2ccccc2)c2ccccc2S(=O)(=O)N1CC(=O)Nc1ccc(OC)cc1OC	-22%	27%	-20%	/	-38%[59 µM]	/
COc1ccc(Cl)cc1NC(=S)NCCc1c[nH]c2ccccc12	50µM*	-23%	40µM*	-23	?	-27
CCOC(=O)C1CCN(c2c(C(=O)c3ccc(OCC)cc3)cnc3ccc(OC)cc23)CC1	?	-11%	?	/	?	/
O=S(=O)(c1ccc(-c2csc(=Nc3ccc(OC(F)(F)Cl)cc3)n2CCCO)cc1)N1CCCC1	?	-27%	89µM*	/	1µM*	/
CCC1(C)Cc2c(sc3nc(NN)n(C)c(=O)c23)CO1 (stereo not drawn)	-13%	1%	15%	?	45µM*	?
CC(CCc1ccco1)NC(=O)Nc1cccc(F)c1 (stereo not drawn)	-34%	2%	-28%	-3	50µM*	-2
O=S(=O)(c1ccccc1)c1nnn2c1nc(NC1CCCCC1)c1sccc12	-13%	17%	-38%	/	-6%[59 µM]	/
C=Cc1cc2c(s1)c1cnn(Cc3ccccc3F)c(=O)c1n2C	-16%	/	/	/	/	/
Cc1cnc(C=NNC(N)=S)c2cccc(N)c12	50µM*	?	/	-79*	/	-2

Screens deposited in PubChem BioAssay by National Center for Advancing Translational Sciences (NCATS).
